Screening results (PubChem BioAssay)
An excerpt weighted towards active compounds, which were near 21% of everything screened.
Pf growth 96h: P. falciparum growth inhibition at 96 hours. P. falciparum luciferase reporter growth, 96 h. Potency, µM (top dose mostly 28.7 µM), inactives show at the top dose activity change, negative = inhibition, actives largely listed as inhibitors. 320,000 compounds, 6.9% hits; further: potency means the concentration at half of the fitted maximal effect; on the % scale 0 is the no-effect control and ±100 the full control effect
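Infected RBCs, 2% Hct / 0.05% parasitemia final; luciferase-reporter P. falciparum; cpd 96 h, 37 C, 5% CO2; luciferase detection reagent; luminescence.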
Cycloheximide cs: affects cycloheximide protein synthesis inhibition readout, counter-screen; cell reporter, cycloheximide protein synthesis inhibition counterscreen; max response, %; 300,000 compounds, 12% hits; AID 2314; in the data active means max response mostly above about 13%, no sharp cut-off; inactive means mostly below about 14%; further: read at 38.3 µM for the half of the compounds with a filed dose; 0% is about no effect
HCMV antiviral: inhibitors of human cytomegalovirus | HFF cells, HCMV-luciferase reporter, 72 h; active compounds read low | 410,000 compounds, 4.5% hits | activity change, negative = inhibition, % at 57.5 µM; in the data active means activity change below about -60%; inconclusive means no clear call, values can overlap the other calls; inactive means above about -39%; further: on the % scale 0 is the no-effect control and ±100 the full control effect
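Compounds were evaluated in HFFs infected with an HCMV luciferase reporter virus (MOI 1 PFU/cell). Luciferase in lysates collected 72 h post infection served as the replication measure.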
Pf growth 48h: inhibits P. falciparum growth in the first generation, 48 h | P. falciparum luciferase growth in erythrocytes, 48 h | Potency, µM (highest dose often 28.7 µM), for inactives: at the highest dose activity change, negative = inhibition, hits mostly inhibitors | 310,000 compounds, 5.9% hits; further: potency means the concentration at half of the fitted maximal effect; on the % scale 0 is the no-effect control and ±100 the full control effect
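First compound was added to culture medium, then infected red cells at 0.1% parasitemia and 2% hematocrit (final). After incubation at 37 C under 5% CO2, luciferase detection reagent was dispensed and light output recorded.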
HCV inhibitor: inhibitors of hepatitis C virus infection; Potency, µM (doses to about 41.8 µM), for the others: at the top dose activity change, negative = inhibition, most hits filed as inhibitors; Huh7.5.1 HCVcc-Cre infection, luciferase reporter, 44 h; AID 651820; 340,000 compounds, 3.4% hits; further: potency means the concentration at half of the fitted maximal effect; on the % scale 0 is the no-effect control and ±100 the full control effect
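Infectious HCVcc-Cre (~0.5 moi) was added to cells just after compound, with cells seeded 4 h earlier at 1,000 per well. Luciferase activity after 44 h culture reported infection; substrate was incubated 15 min at room temperature before reading.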
Shiga toxin inh: inhibitors of Shiga toxin in Vero cells; Vero cells, Shiga toxin protein synthesis inhibition reporter; inhibition, % at 38.7 µM; 290,000 compounds, 9.2% hits; in the data active means inhibition mostly above about 28%, no sharp cut-off; inactive means mostly below about 43%; further: 0% is about no effect
The depositor's hits bear a star; ? = inconclusive; · = no result shown; + = active, no number; [ ] = remark or other dose. Unless noted, the call rests on the fitted dose curve; in most records, active means well fitted inhibition curve with a large enough effect; inconclusive means small, poorly fitted or top-dose-only effect, or another doubt; inactive means no such curve, though single readings can be large or run the other way.

SMILES	Pf growth 96h	Cycloheximide cs	HCMV antiviral	Pf growth 48h	HCV inhibitor	Shiga toxin inh
CCOc1cnc(-c2ccc(Cl)cc2)o1	46.2%	39.0*	-10.2	58.1%	4.1%	86.1*
Nc1c(C(=O)NCCCc2ccccc2)c2nc3ccccc3nc2n1Cc1cccs1	·	-4.7	156.9	11.7µM*	-4.2%	-10.2
Cn1cc(C(=O)c2ccc(Cl)cc2)cc1-c1nc2ccccc2n1C	·	-5.9	-69.1*	?	25.1µM*	-8.3
CC(=O)Oc1cc2cccc(OC(C)=O)c(=O)c2c(OC(C)=O)c1OC(C)=O	14.7µM*	-1.6	·	?	1.6%	-11.1
Cc1ccc(N2CCN(C(=O)Cn3ncc4c([nH]c5ccc(C)cc54)c3=O)CC2)c(C)c1	·	·	5.9	·	·	·
CC1(c2nnc(-c3ccncc3)o2)CC(c2ccc(Cl)cc2)=NO1 (stereo unspecified)	·	·	-27.0	·	11.2µM*	·
CC1(C)CC(=O)C=C(Nc2ccc(Cl)c(Br)c2)C1	?	7.3	3.3	9.0%	-11.4%	-1.7
COC(=O)C(CC(C)C)N(Cc1ccc(Br)cc1)S(=O)(=O)CCl (stereo unspecified)	·	·	-0.8	·	·	·
CCCCOc1ccc(-c2nc(=S)[nH][nH]2)cc1	11.7µM*	-2.4	37.2	·	15.2%	-3.0
COc1ccc(CCNC(=O)c2ccc(Cl)c(S(=O)(=O)N3CCCC3)c2)cc1	6.57µM*	·	-73.6*	11.7µM*	11.2µM*	·
O=C(c1cc2cc(Br)ccc2oc1=O)N1CCCC1	24.6%	-2.3	-7.6	·	17.6%	0.5
O=C(CCCCCNC(=O)c1ccccc1)N/N=C/c1ccco1	-19.4%	-2.1	-6.0	-18.7%	-0.2%	4.8
Cc1cccc(-n2c(C)cc(/C=N/NC(=O)c3ccc(CN4CCOCC4)cc3)c2C)c1	?	3.7	8.2	?	10µM*	-3.5
O=C(Oc1ccccc1C(=O)Oc1ccccc1)c1ccco1	-3.0%	10.3	13.9	·	11.0%	41.6
C=CC(=O)N(CCC)C(c1ccccc1)c1ccccc1OC (stereo unspecified)	?	·	-7.6	13.1µM*	-12.2%	·
O=C(CSc1ncn[nH]1)c1ccc2c(c1)OCCO2	0.0%	18.1*	17.0	41.9%	-2.8%	+
c1ccc(N2CCN(c3nc(-c4ccccn4)nc4ccccc34)CC2)cc1	2.94µM*	0.7	-99.4*	1.85µM*	3.16µM*	-18.2
Cc1ccccc1Cc1ccc(Cl)nn1	-10.0%	0.5	?	10.4µM*	0.1%	-1.5
COC(=O)c1ccc(Nc2nc(C)nc3c2nnn3Cc2ccccc2)cc1	?	-1.9	3.4	-23.4%	?	-10.1
CCOc1ccc(-c2nc(CSCC(=O)NCc3ccc(C)cc3)c(C)o2)cc1	·	·	-68.6*	·	·	·
Cc1ccc2c(CN3CCCCC3)cc(=O)oc2c1	18.8%	20.9*	-77.3*	34.9%	2.2%	28.5*
Cc1cccc(CSCc2ccc(C(=O)O)o2)c1	167.9%	15.7*	-3.2	0.0%	15.4%	24.6
COc1cccc(C(=O)Nc2nc3c(s2)CCCC3)c1	·	·	51.5	·	·	·
COc1c(O)cc(O)c2c(=O)cc(-c3ccccc3)oc12	·	·	10.1	·	?	·
Cn1cccc1C(=O)OCc1ccc(F)cc1	24.4%	18.8*	-74.9*	37.1%	13.5%	50.2
SMILES	Pf growth 96h	Cycloheximide cs	HCMV antiviral	Pf growth 48h	HCV inhibitor	Shiga toxin inh
COc1ccc(NC(=O)C2(c3ccc(NC(=O)c4ccc(C)cc4)cc3)CCCC2)cc1	34.2%	2.0	25.4	-1.8%	-0.1%	-11.7
CC(NC(=O)c1cc(S(=O)(=O)N2CCOCC2)ccc1F)c1ccc(-n2ccnc2)cc1 (stereo unspecified)	9.28µM*	·	-10.2	-22.3%	?	·
CC(C)c1ccc(NC(=O)Nc2nc(C(N)c3ccccc3)cs2)cc1 (stereo unspecified)	·	·	-15.3	·	·	·
NC(=O)c1cccc2ccccc12	31.5%	-2.9	-32.0	10.7%	9.1%	-5.3
O=C(Nc1ccc2c(c1)OCO2)c1n[nH]c(=O)c2ccccc12	71.5%	17.8*	26.7	48.9%	2.1%	57.3*
Cc1ccc(C(=O)NC(C)c2ccccc2)cc1S(=O)(=O)N1CCOCC1 (stereo unspecified)	0.2%	-4.1	-19.6	?	5.1%	-10.0
CN(C)c1nc(N2CCN(c3ccc(F)cc3)CC2)c(C#N)c(=O)o1	25.8%	1.4	?	?	9.4%	-7.2
COc1ccccc1C(=O)NCCC(=O)N1CC(C)OC(C)C1 (stereo unspecified)	·	·	-7.8	·	13.7%	·
CC(C)(C)n1nnnc1C(c1cccnc1)N1CCN(c2cccc(C(F)(F)F)c2)CC1 (stereo unspecified)	-25.1%	-3.9	-19.7	3.7µM*	-5.9%	-3.6
CCCCCCCCCCCCCCCCCC(=O)OCC(O)CO (stereo unspecified)	-1.0%	·	·	-12.7%	·	·
CSc1ccccc1C(=O)N1CCc2ccc(NC(=O)c3ccccn3)cc2C1	·	·	-24.3	·	·	·
CC(C)(CNC(=O)c1cc2c(s1)CCCC2)N1CCOCC1	9.7%	·	-13.3	0.3%	-2.0%	·
O=C1Cc2ccccc2Sc2cc(OCCCN3CCCCC3)ccc21	?	-1.0	-33.3	?	?	-4.4
COc1ccccc1CC(=O)Nc1ccc(NC(=O)c2cccs2)cc1	?	-2.6	-30.6	-2.7%	?	-4.7
CNC(=S)NNC(=O)c1ccccc1Cl	4.2%	0.8	6.7	?	9.7%	-12.6
O=C(c1c[nH]c2ccccc12)C(Cl)c1ccccc1 (stereo unspecified)	?	6.6	-100.1*	-5.7%[0.00184 µM]	-28.2%	22.2
CCOC(=O)C1CCN(C(=O)Cn2ncc3c4ccccc4n(Cc4ccccc4)c3c2=O)CC1	·	·	35.6	·	·	·
Cc1ccccc1NC(=O)OCc1cn(-c2ccc(Cl)cc2)nn1	15.1%	-2.6	-13.6	41.1%	0.9%	-10.0
N#C/C(=C/c1ccc(CNC(=O)C(=O)Nc2cc(Cl)cc(Cl)c2)o1)C(=O)NCc1cccnc1	-10.1%	-0.9	-24.5	4.3%	15.7%	-10.3
Cc1ccc(NC(=S)c2ccccc2)cc1	-0.3%	34.9*	-11.1	112.7%	3.5%	13.8*
S=C1NCN(CC2CC2)CN1	·	·	-6.3	·	·	·
COc1ccc(/C=C\c2nc(=O)c3ccccc3o2)cc1	-27.5%	59.6*	13.9	?	18.1%	135.5*
CCn1cc2nc(SCc3cccc(C(F)(F)F)c3)n(Cc3ccc(Cl)cc3)c(=O)c2n1	·	·	-33.6	·	·	·
Cc1cccc(CNS(=O)(=O)c2ccc3[nH]c(=O)ccc3c2)c1	·	·	-2.6	·	·	·
Cc1ccccc1CN1CCN(Cc2ccccc2)CC1	12.3%	1.0	-19.7	12.3%	0.9%	8.8
